Inconclusive results are not listed. Where a call stands in place of a potency, no number is given. Activity calls are given as the source filed them. The call rests on the fitted dose curve; in most records, active means well fitted inhibition curve with a large enough effect; inconclusive means small, poorly fitted or top-dose-only effect; inactive means flat fitted curve, though single readings scatter.
Potency means the concentration at half of the fitted maximal effect.

Chain of Ubiquitin carboxyl-terminal hydrolase 1 (Homo sapiens) (O94782 whole entry, looked up): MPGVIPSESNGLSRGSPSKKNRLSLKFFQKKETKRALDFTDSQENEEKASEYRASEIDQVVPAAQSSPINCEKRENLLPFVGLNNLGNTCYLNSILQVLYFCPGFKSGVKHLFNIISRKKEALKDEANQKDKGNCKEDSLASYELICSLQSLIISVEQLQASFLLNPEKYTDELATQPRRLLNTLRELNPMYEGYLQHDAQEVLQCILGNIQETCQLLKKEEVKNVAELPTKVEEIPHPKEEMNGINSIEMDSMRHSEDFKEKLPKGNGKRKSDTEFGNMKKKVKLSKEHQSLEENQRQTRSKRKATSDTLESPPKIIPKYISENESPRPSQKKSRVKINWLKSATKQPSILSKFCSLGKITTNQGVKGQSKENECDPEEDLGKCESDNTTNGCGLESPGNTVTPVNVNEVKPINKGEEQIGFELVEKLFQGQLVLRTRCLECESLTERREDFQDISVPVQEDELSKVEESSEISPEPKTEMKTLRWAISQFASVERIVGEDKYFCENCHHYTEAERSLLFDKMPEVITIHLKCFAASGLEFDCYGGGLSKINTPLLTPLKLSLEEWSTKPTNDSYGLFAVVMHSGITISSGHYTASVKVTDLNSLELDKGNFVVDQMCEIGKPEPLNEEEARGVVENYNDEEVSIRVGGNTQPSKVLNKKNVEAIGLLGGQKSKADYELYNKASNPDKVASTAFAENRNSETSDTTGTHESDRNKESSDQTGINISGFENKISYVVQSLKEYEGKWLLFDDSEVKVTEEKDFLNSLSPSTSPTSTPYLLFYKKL

The experiment has as its target Ubiquitin carboxyl-terminal hydrolase 1 (Homo sapiens) (UniProt O94782). Description: Inhibitors of USP1/UAF1: Pilot qHTS (AID 504865). Further: nearly all actives have a fitted effect of over 35% in size. The following applies: purified USP1/UAF1, Ub-rhodamine cleavage fluorescence; series mostly up to 114 µM. The procedure, abridged:
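In 50mM HEPES pH 7.8 containing 0.5mM EDTA, 1mM TCEP, 0.1 mg/ml BSA and 0.01% Tween-20, 1nM USP1/UAF1 is exposed to compound for 15 min, then Ub-Rho (150nM final) is added and fluorescence is read over time.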
Background: Quantitative high-throughput screening tests each substance at several concentrations.
For the molecule `O=C(O)/C=C/C(=O)Nc1ccc(S(=O)(=O)Nc2nccs2)cc1`, the Potency entry was “inactive”. Under `CC(=O)[O][Al][O]C(C)=O` stands “inactive”.

For the molecule `F[Si-2](F)(F)(F)(F)F`, the Potency result was “inactive”. As for `O=C(O)COc1ccc(CCNS(=O)(=O)c2ccccc2)s1`, the entry is “inactive”. As for `O=C1c2ccccc2C(=O)C1c1ccc(F)cc1`, the entry is “inactive”. Turning to `CCCC(CCC)C(=O)OC1C[C@H]2CC[C@@H](C1)[N+]2(C)C` (stereo not given in full), the Potency result was “inactive”.

In the case of `CC(CC=O)CCCC(C)(C)O` (stereo not given), the Potency entry is “inactive”. Under `CC(=O)Oc1cccc(C(=O)O)c1OC(C)=O` stands “inactive”; under `Cc1nc(NS(=O)(=O)c2ccc(N)cc2)nc(C)c1Br`, “inactive”.

In the case of `CCCc1ccc(C(=O)O)cc1`, the Potency entry is “inactive”. As for `C#C[C@]1(O)CC[C@@H]2[C@H]3CCC4=CC(=O)CC[C@H]4[C@H]3C(=C)C[C@@]21CC`, the entry is “inactive”; as for `CC(C)CCCC(C)NC(C)C` (stereo not given), “inactive”; as for `O=C(NNCNNC(=O)c1ccncc1)c1ccncc1`, “inactive”.

In the case of `O=C(O)c1ccc(NC(=O)[C@H](Cc2ccc(O)cc2)NC(=O)c2ccccc2)cc1`, the Potency entry was “inactive”.

For the molecule `CCOC(=O)C1=C(COCCN)NC(C)=C(C(=O)OC)C1c1ccccc1Cl` (stereo not given), the Potency result was “inactive”. `CCSc1ccc2c(c1)N(CCCN1CCN(C)CC1)c1ccccc1S2`: the Potency entry is “inactive”. `Cn1cc(NC(=O)c2cc(NC(=O)c3cc(NC=O)cn3C)cn2C)cc1C(=O)NCCC(=N)N`: the Potency entry is “inactive”. As for `CCN(CC)CCC(=O)N1c2ccccc2Sc2ccc(Cl)cc21`, the entry is “inactive”; as for `CC(=O)c1ccc2c(c1)N(CCCN1CCN(CCO)CC1)c1ccccc1S2`, “inactive”; as for `CC(=O)[C@H]1CC[C@H]2[C@@H]3C=CC4=CC(=O)CC[C@@]4(C)[C@H]3CC[C@]12C`, “inactive”. Under `O=P(O)(O)OP(=O)(O)OP(=O)(O)O` stands “inactive”.

Take `CN[C@@H]1[C@H](O[C@H]2[C@H](O[C@H]3[C@H](O)[C@@H](O)[C@H](N=C(N)N)[C@@H](O)[C@@H]3N=C(N)N)O[C@@H](C)[C@]2(O)C=O)O[C@@H](CO)[C@H](O)[C@H]1O`: the Potency entry was “inactive”. As for `CCC(C(=O)NC(N)=O)c1ccccc1` (stereo not given), the Potency entry was “inactive”. Under `CC(=O)Nc1ccc(OC(=O)c2ccccc2O)cc1` stands “inactive”; under `Cc1ccccn1`, “inactive”; under `CCCCCCCCCCCCOCCCN`, “inactive”. Under `CC1(C)S[C@@H]2[C@H](NC(=O)C3(N)CCCCC3)C(=O)N2[C@H]1C(=O)O` stands “inactive”; under `CCc1ncnc2cc(OC)c(OC)cc12`, “inactive”. Under `O=C(CCCN1CCC(C(=O)c2ccc(F)cc2)CC1)c1ccc(F)cc1` stands “inactive”; under `O=c1[nH]c(=O)n([C@H]2C[C@H](O)[C@@H](CO)O2)cc1/C=C/Br`, “inactive”; under `Cc1cccc(C)c1NC(=O)C1CCCCN1C` (stereo not given), “inactive”. As for `C=CC[N+]1([C@H]2C[C@H]3[C@@H]4CC[C@H]5C[C@H](O)[C@@H](N6CCOCC6)C[C@]5(C)[C@H]4CC[C@]3(C)[C@H]2OC(C)=O)CCCC1`, the Potency result is “inactive”.

Consider `O=C(O[C@H]1CN2CCC1CC2)N1CCc2ccccc2[C@@H]1c1ccccc1`, for which the Potency result was “inactive”.

On to `CN=C1C=CC(=C(c2ccc(N(C)C)cc2)c2ccc(N(C)C)cc2)C=C1`, for which the Potency was 20 µM (active). Under `CC(=O)Nc1ccc(OC(C)=O)cc1` stands “inactive”.

For the origin of these results see PubChem BioAssay (NCATS).
